This experiment in a line: dose response, counter-screen, biochemical, fluorescence, single-stranded RNase substrate (AID 588502). To be noted: oligo substrate without MazF, fluorescence increase, 5 h. (The purpose of a counterscreen is to sort out artefacts and off-target activity.)

Entries with a potency or affinity are not part of this list. Values without a mark were called inactive. How the calls were made is not given here.

Turning to `CC1CCC(=NNS(=O)(=O)c2ccc([N+](=O)[O-])cc2)CC1` (stereo unspecified), the EC50 was above 99 µM.

Broadly, the EC50 is the concentration giving half of the maximal effect.

The record behind these values is PubChem BioAssay AID588502 (Sanford-Burnham Center for Chemical Genomics, 2011).
